# Source: PubChem BioAssay AID1259421 (Broad Institute, 2018)
# “And” between values parts separate entries of the source, which are not always exact repeats. Equal entries are not always repeated. Among all 6,400 compounds or so, about 610 (9.5%) were called active. Rule as the data show it: active = activity change below about -70%; inconclusive = no clear call, values can overlap the other calls; inactive = above that. Only a selection was taken, and actives are over-represented in it overall. Some structures have more than one record in an assay (separate samples or runs), and their calls can disagree.
# Assay: T. gondii ME49Luc in HeLa cells, luciferase assay, 72 h, no IFN-y (AID 1259421)
# Conditions: stronger effect = lower value, concentration not given here
row,Structure (SMILES),"activity change, negative = inhibition"
1,CCCCS(=N)(=O)CC[C@H](N)C(=O)O (some centres undefined),0.306% (inactive)
2,Cc1ccc(NC(=O)C(C)C)cc1C1CCN(Cc2ccc(Oc3ccc(F)c(F)c3)cc2)CC1,-59.6% (inactive)
3,C1CCN2C[C@@H]3C[C@H](CN4CCCC[C@@H]34)[C@H]2C1,13.5% (inactive)
4,Cc1ccc2c(=O)c3cccc(CC(=O)O)c3oc2c1C,9.87% (inactive)
5,CC(C)C[C@H](NC(=O)CNC(=O)c1cc(Cl)ccc1Cl)B1OC(=O)CC(CC(=O)O)(C(=O)O)O1 (some centres undefined),-87.8% (active)
6,NC1=NCN([C@H]2C[C@@H](O)[C@@H](CO)O2)C(=O)N1,13.9% (inactive)
7,Cn1cnc2c(NCc3ccccc3)nc(NCCO)nc21,10.2% (inactive)
8,COc1cc([C@@H]2c3cc4c(cc3[C@H](O)[C@H]3COC(=O)[C@@H]23)OCO4)cc(OC)c1OC,-71% (active)
9,CCCCCCCCCCC(CO)CCCCCCCC (centres undefined),7.89% (inactive)
10,NC(=O)N1C(=O)C(C(=O)c2cccs2)c2cc(Cl)ccc21 (centres undefined),8.36% (inactive) and 15.7% (inactive)
11,c1ccc(CNc2ncnc3nc[nH]c23)cc1,9.71% (inactive) and 7.45% (inactive)
12,CCCCCCCCCCCCC/C=C/[C@@H](O)[C@H](COC1OC(CO)C(OC2OC(CO)C(OC3OC(CO)C(O)C(OC4OC(CO)C(O)C(O)C4O)C3NC(C)=O)C(OC3(C(=O)O)CC(O)C(NC(C)=O)C(C(O)C(O)CO)O3)C2O)C(O)C1O)NC(=O)CCCCCCCCCCCCCCCCC (some centres undefined),8.33% (inactive)
13,OCc1cc2c(cn1)[nH]c1ccccc12,12.8% (inactive)
14,CN(C)C1C(=O)C(C(N)=O)C(=O)C2(O)C(=O)C3C(=O)c4c(O)ccc(Cl)c4C(O)C3CC12 (centres undefined),321% (inactive)
15,COc1ccc2c(=O)c(CC(=O)O)coc2c1,4.96% (inactive)
16,O=c1c(-c2ccc(O)cc2)coc2c(C3O[C@H](CO)[C@@H](O)[C@H](O)[C@H]3O)c(O)ccc12 (some centres undefined),-5.75% (inactive)
17,NC1CCN(c2cccc(Cl)n2)CC1,10.9% (inactive) and -8.3% (inactive)
18,C=C1CC[C@H](O)C/C1=C/C=C1\CCC[C@]2(C)[C@@H]([C@H](C)CCCC(C)C)CC[C@@H]12,-78.3% (active)
19,COc1ccc2nc([S@@](=O)Cc3ncc(C)c(OC)c3C)[nH]c2c1,-6.99% (inactive) and 19.3% (inactive)
20,Cn1nnc(-c2ccc(-c3ccc(N4C[C@H](CO)OC4=O)cc3F)cn2)n1,60.5% (inactive)
21,Nc1nc(N)c([NH2+][O-])c(OCC2CCCCC2)n1,6.35% (inactive)
22,Cc1ccc(C(=O)N(CCCN)[C@@H](c2oc3cc(Cl)ccc3c(=O)c2Cc2ccccc2)C(C)C)cc1,-80.4% (active)
23,O=C(O)CN1C(=O)c2cccc3cccc(c23)C1=O,4.44% (inactive) and 1.05% (inactive)
24,O=C(O)[C@H]1CN(C/C=C/P(=O)(O)O)CCN1,-6.53% (inactive)
25,COc1ccc([C@@H]2Sc3ccccc3NC(=O)[C@@H]2O)cc1,11.7% (inactive)
26,CC[C@@H](C(=O)[C@@H](C)[C@@H](O)[C@H](C)[C@@H]1O[C@@H]([C@@H](CC)C(=O)O)CC[C@@H]1C)[C@H]1O[C@]2(C=C[C@@H](O)[C@]3(CC[C@@](C)(C4CC[C@](O)(CC)[C@H](C)O4)O3)O2)[C@H](C)C[C@@H]1C (some centres undefined),-83.1% (active)
27,CC(=O)OC(C)(C)[C@@H]1Cc2cc3ccc(=O)oc3cc2O1,-5.08% (inactive)

row,Structure (SMILES),"activity change, negative = inhibition"
1,CCC(=O)Nc1cccc(Oc2nc(Nc3ccc(N4CCN(C)CC4)cc3OC)ncc2Cl)c1,7.36% (inactive)
2,Cc1cc(Cn2cnc3c2C[C@@H](C(=O)O)N(C(=O)C(c2ccccc2)c2ccccc2)C3)ccc1N(C)C,25.4% (inactive)
3,Cc1cccc(C)c1NC(=O)/N=C1/CCCN1C,6.63% (inactive)
4,CCCCc1nc2ccn(CC(=O)N(C)C)c(=O)c2n1Cc1ccc(-c2ccccc2-c2nn[nH]n2)cc1,18.6% (inactive) and -0.527% (inactive)
5,O=c1c2cc(O)c(O)cc2oc2cc(O)c(C3O[C@H](CO)[C@H](O)[C@@H](O)[C@H]3O)c(O)c12 (some centres undefined),3.15% (inactive)
6,COc1ccc(NC(=O)c2ccc(-c3ccc(-c4noc(C)n4)cc3C)cc2)cc1N1CCN(C)CC1,-78.7% (active) and -44.9% (inactive)
7,CCC(=O)O[C@]1(C(=O)CO)CC[C@H]2[C@@H]3CCC4=CC(=O)CC[C@]4(C)[C@H]3CC[C@@]21C,-9.17% (inactive)
8,COc1ccc(CCCOC(Cn2ccnc2)c2ccc(OC)cc2)cc1 (centres undefined),-72.3% (active)
9,CO/N=C(/C(=O)N[C@@H]1C(=O)N2C(C(=O)OCOC(=O)C(C)(C)C)=C(/C=C/c3scnc3C)CS[C@H]12)c1csc(N)n1,2.91% (inactive)
10,N#Cc1ncccn1,3.94% (inactive)
11,C1=C(CN2CCOCC2)COc2c1cccc2OCC1CNCCO1 (centres undefined),2.39% (inactive)
12,C[C@]12C=CC(=O)C=C1CCC1C2[C@@H](O)C[C@@]2(C)C1CC[C@]2(O)C(=O)COC(=O)CCC(=O)O (some centres undefined),-10.6% (inactive) and -6.45% (inactive)
13,Cc1ccc(/C=C2\C(=O)C3(C)CCC2C3(C)C)cc1 (centres undefined),2.27% (inactive)
14,OCCN1CCN(CC/C=C2/c3ccccc3Sc3ccc(Cl)cc32)CC1,-82.3% (active)
15,COc1ccccc1N1CCN(CCCCNC(=O)c2ccc3ccccc3c2)CC1,-12.8% (inactive)
16,C[N+](C)(C)CC(O)CC(=O)O (centres undefined),-0.966% (inactive)
17,CN(Cc1cnc2nc(N)nc(N)c2n1)c1ccc(C(=O)NC(CCC(=O)O)C(=O)O)cc1 (centres undefined),-57.2% (inactive) and 1.6% (inactive)
18,CN1C(CC(=O)c2ccccc2)CCCC1CC(O)c1ccccc1 (centres undefined),6.13% (inactive) and 6.36% (inactive)
19,CC(=O)O[C@@H]1CC2C(C)(C)C(=O)C3OC3[C@]2(C)C2CC[C@@]3(C)[C@H](c4ccoc4)OC(=O)C4OC43[C@@]21C (some centres undefined),26.1% (inactive)
20,Nc1nc(NCC2CCC(CNS(=O)(=O)c3cccc4ccccc34)CC2)nc2ccccc12 (centres undefined),-76.7% (active) and -41.2% (inactive)
21,O=C1Cc2cc(Cl)ccc2N1,8.1% (inactive)
22,CO/N=C(/C(=O)N[C@@H]1C(=O)N2C(C(=O)O)=C(C[n+]3cccc4c3CCC4)CS[C@H]12)c1csc(N)n1,14.5% (inactive)
23,COc1ccc(CCO[C@@H]2CCCC[C@H]2N2CC[C@@H](O)C2)cc1OC,23% (inactive)
24,COc1cc2c(cc1OC)C1Cc3ccc(OC)c(OC)c3CN1CC2 (centres undefined),8.53% (inactive)
25,COc1ccc([C@@H]2CC(=O)c3c(O)cc(O[C@@H]4O[C@H](CO[C@H]5O[C@@H](C)[C@H](O)[C@@H](O)[C@H]5O)[C@@H](O)[C@H](O)[C@H]4O)cc3O2)cc1O,5.14% (inactive)
26,CC(C)c1cc(/C=C(\C#N)C(=O)NCCCc2ccccc2)cc(C(C)C)c1O,-46.1% (inactive)
27,Cc1cc(C)c(CNC(=O)c2cc(-c3ccc(CN4CCOCC4)cc3)cc3c2cnn3C2CCCC2)c(=O)[nH]1,-31% (inactive)

row,Structure (SMILES),"activity change, negative = inhibition"
1,COc1cc(Nc2ncc(F)c(Nc3ccc4c(n3)NC(=O)C(C)(C)O4)n2)cc(OC)c1OC,-51.7% (inactive) and -21% (inactive)
2,CCCCOc1c(C(=O)c2c(F)cc(C)cc2F)cnc2n[nH]cc12,-88.2% (active)
3,CCCCCCCC/C=C/CCCCCCCC(=O)NC(CO)Cc1ccc(O)cc1 (centres undefined),6.19% (inactive)
4,c1ccc(Cn2c(N3CCNCC3)nc3ccccc32)cc1,6.11% (inactive)
5,O=c1cc(-c2ccc(O)cc2)oc2ccc(O)cc12,-46.2% (inactive)
6,C=C[C@]1(C)C[C@@H](OC(=O)CSC2C[C@H]3CC[C@@H](C2)N3C)[C@]2(C)[C@H](C)CC[C@]3(CCC(=O)[C@H]32)[C@@H](C)[C@@H]1O (some centres undefined),-18.6% (inactive)
7,CCCC(=O)Oc1ccc2[nH]c(C(=O)c3cc4ccccc4[nH]3)cc2c1,5.11% (inactive)
8,CN(C)CC/C=C1/c2ccccc2COc2ccccc21,-63.2% (inactive) and 23.5% (inactive) and 10.1% (inactive)
9,Cc1c(NC(=O)c2cc3c(s2)CCCC3)cccc1-c1cn(C)c(=O)c(Nc2ccc(C3C(=O)N(C)CCN3C)cc2)n1 (centres undefined),97.9% (inactive)
10,CCC[N+]12C3C[C@H](C4C(O)[C@]5(C[C@@H]41)c1ccccc1N(C)[C@@H]35)[C@H](CC)[C@H]2O (some centres undefined),10.9% (inactive)
11,CC1CCC(NC(=O)N(CCCl)[NH2+][O-])CC1 (centres undefined),75.3% (inactive)
12,CC(C)(S)C(=O)N[C@@H](CS)C(=O)O,-3.42% (inactive)
13,C/C=C1\NC(=O)[C@H]2CSSCCC=C[C@H](CC(=O)N[C@H](C(C)C)C(=O)N2)OC(=O)[C@H](C(C)C)NC1=O,-80.8% (active)
14,Clc1cccc2c1CN(C1=NCCN1)C2,4.53% (inactive) and 6.96% (inactive)
15,COc1cc(/C=C/C(=O)O)cc(OC)c1O,-2.18% (inactive)
16,C[C@@H]1CC2C3C[C@H](F)C4=CC(=O)C=C[C@]4(C)[C@@]3(F)[C@@H](O)C[C@]2(C)[C@@]1(O)C(=O)CO (some centres undefined),1.95% (inactive)
17,CCCCCCC(=O)OC1CC(C)(C)NC(C)(C)C1,10.7% (inactive) and -2.86% (inactive)
18,COc1c(N2CCNC(C)C2)c(F)cc2c(=O)c(C(=O)O)cn(C3CC3)c12 (centres undefined),7.25% (inactive) and -78% (active)
19,NC(N)=NCCN1CCCCCCC1,8.88% (inactive)
20,O=C(NC1CCCCC1)NC1CCCCC1,10.9% (inactive)
21,CC[C@]1(O)CC2CN(CCc3c([nH]c4ccccc34)[C@@](C(=O)OC)(c3cc4c(cc3OC)N(C)[C@H]3[C@@](O)(C(=O)OC)[C@H](OC(C)=O)[C@]5(CC)C=CCN6CC[C@]43[C@@H]65)C2)C1 (some centres undefined),-90.8% (active)
22,Cn1cccc1/C=C1\C(=O)NC(=O)c2ccccc21,-4.19% (inactive)
23,C#C[C@]1(O)CCC2C3CCC4=CC(=O)CC[C@@H]4C3CC[C@@]21C (some centres undefined),-91% (active)
24,COc1ccc(-c2ccc3ncc4c(c3c2)n(-c2ccc(N3CCNCC3)c(C(F)(F)F)c2)c(=O)n4C)cn1,-88.5% (active)
25,Oc1c(Cl)cc(Cl)c2cccnc12,-83.9% (active) and -88% (active) and -90% (active)
